One assay addresses NT5C3L. Nature of the assay: pooled miR-30 sensor sort-seq; sequence = guide strand. The note with it: shRNA.
Regarding TTTCCATTATATGCAAACCTGC, the sensor-assay potency score (higher = more potent) is -1.3.
On the same count and under the same terms, then TTGTGTGCTTTGGTCCACCATT, with -1.32; and AAACTTCTGAATCTTCTGCTGA, with -0.000526; and TTGCATTGGACTCTCTAACCAC, with -0.0742.
TATCTGAAACTTCTGAATCTTC had a sensor-assay potency score (higher = more potent) of -0.418.

For a further assay, the target named is NTHL1. The description is as above. The note with it: shRNA.
In turn, TTCTTGGTCCACCTCAGCCTGT registered a sensor-assay potency score (higher = more potent) of -1.58.
The same measure, in the same setting: then TTTTTGTTCCTCATGGCACGGA, with 0.281.
On to ATGTATTTCACCTTGCTCCTCC, for which the sensor-assay potency score (higher = more potent) came to 0.0621.
On the same count and under the same terms, then ATCAGTGACAGCAGCACCTGGT, with -0.43.
In turn, TATTTCACCTTGCTCCTCCAGA displayed a sensor-assay potency score (higher = more potent) of -0.193.
Consider TTGATGTATTTCACCTTGCTCC, for which the sensor-assay potency score (higher = more potent) was -0.737.
TTTTCCTCGCTTCTGCTGCAGC came in with a sensor-assay potency score (higher = more potent) of -0.814.
Regarding TTGACCAGCTGTTGCTGCCAGT, the sensor-assay potency score (higher = more potent) is -1.05.
On to TAGATGAGCTTGCCCAGCGTGG, for which the sensor-assay potency score (higher = more potent) was -1.11.
Same read-out and setting: then TTCTGTGCACATGCGTGTCCAC, with -0.487; and TCATCTGTCTGCAGGATGCTGT, with -0.751; and TTGGTTGCCTTCTTGGTCCACC, with -0.633.

(Values after the OligoGym collection.)
Also: reference of the scale not given here.
